Measured values taken from PubChem BioAssay (NCATS).
Results filed as inconclusive are left out. Values without a mark were called inactive. Calls of active or inactive are those of the source. The call rests on the fitted dose curve; in most records, active means well fitted inhibition curve with a large enough effect; inconclusive means small, poorly fitted or top-dose-only effect; inactive means flat fitted curve, though single readings scatter.

These compounds were tested on HEK293 (assay: Cytotoxic Profiling of Annotated Libraries Using Quantitative High-Throughput Screening (AID 1296008; further: nearly all actives have a fitted effect of over 60% in size)). Conditions: Five cell lines viability, CellTiter-Glo ATP luminescence, 48-72 h; max response: hits give low values.
Method in brief: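 Cells exposed to compounds for 48 or 72 hr at 37 degrees Celsius. Viability read as ATP-coupled luminescence with CellTiter-Glo after 10 min at room temperature.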
On the % scale 0 is the no-effect control and ±100 the full control effect; potency means the concentration at half of the fitted maximal effect.

Which max response does the source give for `C[C@H](O)[C@H](O)/C=C/c1cccc(O)c1CO` here?
The max response was -4.7%.

How did the Potency turn out when `COc1cc2c(cc1OC)-c1[nH]nc(Nc3cccc(F)c3)c1C2` was run?
The Potency was 130 nM (active).

For `COc1cc(OC)c(/C=C/S(=O)(=O)Cc2ccc(OC)c(NCC(=O)O)c2)c(OC)c1`, which Potency is on record?
The Potency was 58 nM (active).

For `O=C(O)c1cc2cccc([N+](=O)[O-])c2[nH]1`, which max response is on record?
Its max response is 2.87%.

Which max response does the source give for `COc1cc(/C=C/C=O)cc(OC)c1O[C@@H]1O[C@H](CO)[C@@H](O)[C@H](O)[C@H]1O` here?
The max response was -3.11%.

How did the max response turn out when `Cc1cc(C)nc(NS(=O)(=O)c2ccc(NC(=S)NC(=O)COc3ccc(Br)cc3Cl)cc2)n1` was run?
Its max response is 2.6%.

Which max response does the source give for `C=C1[C@H](OC(C)=O)[C@H]2[C@@H](OC(C)=O)[C@](C)(OC(C)=O)C[C@]2(OC(C)=O)C(=O)[C@H](C)/C=C/C(C)(C)C(=O)[C@H](OC(=O)C(C)CC)[C@H]1OC(C)=O` (some centres undefined) here?
Its max response is 1.43%.

For `CC1(C)CC[C@]2(C(=O)O[C@@H]3O[C@H](CO)[C@@H](O)[C@H](O)[C@H]3O)CC[C@]3(C)C(=CCC4[C@@]5(C)CC[C@H](O[C@@H]6O[C@H](C(=O)O)[C@@H](O)[C@H](O[C@@H]7O[C@H](CO)[C@H](O)[C@H](O)[C@H]7O)[C@H]6O)C(C)(C)C5CC[C@]43C)C2C1` (some centres undefined), which max response is on record?
The max response was 1.5%.

With `C=C1C(OC2OCC(O)C(O)C2O)CC2C(C)(C)C(O)CCC2(C)C1CC/C(C)=C\CO` (centres undefined) as the compound, how does the max response read?
The max response was -24.4%.

`O=C(O)[C@@H]1C[C@H]2C[C@@H](CCc3nn[nH]n3)CC[C@H]2CN1` was tested. Which max response did it give?
Its max response is 1.79%.

Which max response does the source give for `N#C[C@@H]1CCCN1C(=O)CNC12CC3CC(CC(O)(C3)C1)C2` here?
Its max response is -12.1%.

Which max response does the source give for `COc1ccc(-c2ccc(-c3cn(C(=O)N4CCCCC4c4ccccc4)nn3)cc2)cc1` (centres undefined) here?
The max response was 1.03%.

How did the max response turn out when `C/C=C(\C)C(=O)O[C@H]1[C@@H](O[C@]2(COC(=O)CC(C)C)O[C@H](COC(=O)C(C)CC)[C@@H](OC(C)=O)[C@@H]2O)O[C@H](COC(C)=O)[C@@H](O)[C@@H]1O` (some centres undefined) was run?
The max response was 2.82%.

For `C=CC[C@]12C[C@@H](OC)C(=O)C(OC)=C1O[C@@H](c1cc(OC)c3c(c1)OCO3)[C@@H]2C`, which max response is on record?
Its max response is -8.3%.

How did the max response turn out when `O=C1N=C(N2CCOCC2)CN1c1ccc(Cl)cc1` was run?
Its max response is -16.9%.

`CC/C=C/CC1=C(CCCCC(CCC(=O)O)OC(C)=O)CCC1=O` (centres undefined) was tested. Which max response did it give?
The max response was -16.2%.

`CCn1cc(NC(=S)Nc2cc(Cl)ccc2OC)c(C(N)=O)n1` was tested. Which max response did it give?
The max response was -2.95%.

With `Cc1cc(OCc2nc(-c3ccccc3Cl)cs2)ccc1OCC(=O)O` as the compound, how does the max response read?
Its max response is -1.87%.

For `CC(C)(O)/C=C/C1=CC(=O)[C@@](C)(O)C[C@H]1O`, which max response is on record?
The max response was -6.16%.

With `CC1CC[C@]2(C(=O)O)CC[C@]3(C(=O)O)C(=CCC4[C@@]5(C)CC[C@H](OC6OC(C)C(O)C(OC7OC(CO)C(O)C(O)C7O)C6O)C(C)(C)C5CC[C@]43C)C2C1C` (some centres undefined) as the compound, how does the max response read?
Its max response is -0.0822%.

Which Potency does the source give for `COc1cc2c(cc1O)CC[C@H]1[C@@H]2CC[C@]2(C)[C@H](O)CC[C@@H]12` here?
The Potency was 1030 nM (active).

With `COc1ccc([C@@]2(O)c3c(ccc4c3OC(C)(CCC=C(C)C)C=C4)NC(=O)[C@@H]2OC)cc1` (some centres undefined) as the compound, how does the max response read?
The max response was -3.72%.

How did the max response turn out when `CCO[C@@H]1OC(=O)C[C@@H]1NC(=O)[C@@H]1CCCN1C(=O)[C@@H](NC(=O)c1ccc(N)c(Cl)c1)C(C)(C)C` was run?
Its max response is 1.39%.

Which Potency does the source give for `CN(C)C/C=C/C(=O)Nc1cccc(C(=O)Nc2cccc(Nc3ncc(Cl)c(-c4c[nH]c5ccccc45)n3)c2)c1` here?
Its Potency is 580 nM (active).

`C[C@@H]1CC[C@]2(C(=O)O[C@@H]3O[C@H](CO)[C@@H](O)[C@H](O)[C@H]3O)CC[C@]3(C)C(=CCC4[C@@]5(C)C[C@@H](O)[C@H](O)[C@](C)(C(=O)O)C5CC[C@]43C)[C@@H]2[C@]1(C)O` (some centres undefined) was tested. Which max response did it give?
The max response was 2.11%.

For `COc1cc(O)c([C@@H](CC(=O)N2CC(C)CC(C)C2)c2ccc3c(c2)OCO3)c(OC)c1` (some centres undefined), which max response is on record?
Its max response is -5.89%.

How did the max response turn out when `CC1(C=O)CC[C@]2(C(=O)O[C@@H]3O[C@H](CO)[C@@H](O)[C@H](O)[C@H]3O)CC[C@]3(C)C(=CCC4[C@@]5(C)C[C@H](O)[C@H](O[C@@H]6OC[C@@H](O)[C@H](O)[C@H]6O)[C@@](C)(CO)C5CC[C@]43C)C2C1` (some centres undefined) was run?
Its max response is -6.07%.

How did the max response turn out when `CCC(C)C(=O)O[C@H]1CCC=C2C=C[C@H](C)[C@H](CC[C@@H](O)C[C@@H](O)CC(=O)O)[C@H]21` (some centres undefined) was run?
The max response was 0.832%.

How did the max response turn out when `N#Cc1ccc(C(=O)N2CCC3(CC2)N=C(N)c2c(F)ccc(F)c2N3)cn1` was run?
Its max response is -18.7%.

For `O=C(/C=C/c1ccc(O)cc1)N[C@@H](Cc1ccc(O)cc1)C(=O)O`, which max response is on record?
Its max response is -7.32%.

For `C[C@@H]1C(=O)O[C@H]2[C@H](O)C34[C@H]5C[C@@H](C(C)(C)C)C36[C@@H](OC(=O)[C@@H]6O)O[C@@]4(C(=O)O5)[C@@]12O` (some centres undefined), which max response is on record?
Its max response is -1.33%.

`CC1(C)CCCC2(C)C1CC=C1C(=O)OC(O)C12O` (centres undefined) was tested. Which max response did it give?
The max response was -21.2%.

With `C=C[C@H]1[C@H](O[C@@H]2O[C@H](CO)[C@@H](O)[C@H](O)[C@H]2O)OC=C(C(=O)OC)[C@H]1C[C@@H]1c2cc(O)c(O)cc2CCN1C(C)=O` as the compound, how does the max response read?
Its max response is 2.33%.

`CC1=CC2/C=C(\C)CC[C@@H](O)[C@@H](O)[C@@H]3O[C@@H]3C(=O)[C@]23C(=O)N[C@@H](CC(C)C)[C@@H]3[C@@H]1C` (some centres undefined) was tested. Which max response did it give?
The max response was 1.09%.

For `Cc1ccc(S(=O)(=O)Cc2nc(-c3ccc(C(=O)NCc4cccnc4)cc3)oc2C)cc1`, which Potency is on record?
The Potency was 6.5 nM (active).

For `CC(O)CO[C@@H]1O[C@H](CO)[C@@H](O)[C@H](O)[C@H]1O` (some centres undefined), which max response is on record?
Its max response is -61.7%.

With `OC[C@H]1O[C@@H](OCCc2ccc(O)cc2)[C@H](O[C@@H]2OC[C@](O)(CO)[C@H]2O)[C@@H](O)[C@@H]1O` as the compound, how does the max response read?
The max response was 0.652%.

For `Nc1nc(-n2cc(C(=O)O)c(=O)c3cc(F)c(N4CC(O)C4)c(Cl)c32)c(F)cc1F`, which outcome is on record?
The outcome was “inactive”.

How did the max response turn out when `CC1CC(C(O)C(C)(C)O)OC2CC3(C)C4(C)CCC5C(C)(C)C(=O)CCC5(C)C4CCC3(O)C12O` (centres undefined) was run?
Its max response is -2.59%.
